# Screening results deposited in PubChem BioAssay by several laboratories.
# In the library only some 2.4% were active in any assay of this set; here they are far more common.
# M18AAP inhibitor: PfM18AAP enzyme inhibition; recombinant PfM18AAP, H-Glu-NHMec fluorogenic cleavage; inhibition, % at 7.35 µM; 290,000 compounds, 1.2% hits; AID 1822;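 active = inhibition above the campaign mean inhibition over all tested compounds plus 3 SD, cut at about 28% in these data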;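 also: 0% = plate median of test compound wells and 100% = 2 mM ZnCl2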
# eIF4H FP inh: inhibitors of RNA binding by human eIF4H; inhibition, % at 35 µM; AID 2012; eIF4H fluorescence polarization binding assay; Q15056; 290,000 compounds, 0.94% hits;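 also: calls also rest on retests at 20 µM and on dose response follow-up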
# eIF4E 4G PPI: inhibitors of eIF4E and eIF4G interaction in translation initiation. TR-FRET eIF4E-eIF4GI(517-606) binding, 2 h. inhibition, % at 21.7 µM. 220,000 compounds, 0.37% hits;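 active = inhibition above about 30%, limit read from the data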;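 also: 0% = full FRET control wells and 100% = background wells lacking eIF4GI fragment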
# PABP FP inh: blocks human PABP binding to poly(A) RNA | fluorescence polarization | inhibition, % at 35 µM | P11940 | 290,000 compounds, 1% hits;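 also: calls also rest on retests at 20 µM and on dose response follow-up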
# PERK inhibitor: human PERK inhibition, primary cell-based screen | Q9NZJ5 | 220,000 compounds, 0.17% hits | CHO PERK-DD fusion, SEAP luminescence translation reporter | inhibition, % at 5.6 µM;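 active = inhibition above the mean inhibition of all tested compounds plus 3 SD, set separately per screening campaign, cut at about 2.9% in these data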;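 also: PERK kinase domain activated by AP20187 dimerizer at 100 nM; 0% = DMSO with dimerizer and 100% = rapamycin at 8.4 µM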
# PABP1 MLLE inh: blocks PAM2 peptide binding to the PABP1 MLLE domain. GST-MLLE / FITC-PAM2 fluorescence polarization. inhibition, % at 20 µM. 360,000 compounds, 0.36% hits. AID 588489; in the data active = inhibition above about 35%, passing the limit was not always enough;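 also: plate controls were DMSO wells with GST-MLLE for no effect and wells lacking GST-MLLE protein for full effect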
# * hit, by the source's call; ? = inconclusive; · = not tested or not shown; + = active, no number; ! = not confirmed by another sample; [ ] = remark or other dose. Unless noted, no rule for the calls is given here.
SMILES,M18AAP inhibitor,eIF4H FP inh,eIF4E 4G PPI,PABP FP inh,PERK inhibitor,PABP1 MLLE inh
COc1ccc(OC)c(NC(=O)NCCc2cccc(Cl)c2)c1,3,0,3,0,0,-7
O=C(N/N=C/C=C/c1ccco1)c1ccccc1Cl,14,78*,2,+,1,0
Cc1c2ccccc2nc2c(F)c(NC(C)C)c(F)c(F)c12,3,82*,-1,+,-1,145
CC(/C=N/n1c(-c2cc(C)[nH]n2)n[nH]c1=S)=C\c1ccccc1,4,+,8,64*,0,-30
Cc1cc(C)n(NC(=S)NC2CCCCC2)c(=O)c1C#N,-11,-2,4,-3,1,45*
CC(C)NC(=O)c1c(O)c2cccc3c2n(c1=O)CCC3,-3,-7,·,30,·,7
CC(C)C(NC(=O)c1cccs1)C(=O)NC1=NCCS1 (stereo unspecified),2,3,4,-6,0,42*
O=C(Nc1ccc(F)cc1)NC1CCN(Cc2nnnn2Cc2ccco2)CC1,-47,74*,0,53*,-1,6
Cc1ccccc1C(=O)NNc1ccc(-c2csnn2)cc1,30*,-5,2,-10,1,6
Fc1ccc(NCc2cccnc2)cc1F,10,?,-5,?,-1,48*
Cc1ccc(N=c2ssnc2Cl)cc1,9,0,72*[fluorescence artefact?],4,1,22
Cc1cccc(OCC(=O)N/N=C/C=C/c2ccco2)c1,7,81*,12,1,0,-15
CC(C)c1ccc(S(=O)(=O)Nc2ccc(-n3cnnn3)cc2)cc1,·,·,·,·,·,6
Cc1ccc(CN(CC(=O)NC2CCCC2)C(=O)CSc2nnc(COc3ccccc3)o2)cc1,-15,4,4,5,2,41*
Cc1cc(C)c2nc(NNC(=O)c3ccc(S(=O)(=O)N4CC(C)CC(C)C4)cc3)sc2c1 (stereo unspecified),29*,-6,-4,3,0,-100
CN(Cc1ccccc1F)C(=O)CCNC(=O)c1ccc(C(C)(C)C)cc1,·,·,·,·,·,5
CCc1c(C)nc(/N=C(/NC(=O)c2ccccc2)Nc2ccccc2OC)[nH]c1=O,-2,·,·,·,1,·
O=C(O)c1cccc([N+](=O)[O-])c1C(=O)Nc1ccc2ccccc2c1,1,-8,·,8,·,-5
S=c1[nH]nc(COc2ccccc2)n1/N=C/c1ccc(Cl)cc1Cl,11,-5,·,0,·,-115
NC1=NC(=Nc2cccc(S(N)(=O)=O)c2)c2ccccc21,-3,-11,0,2,4.0*,-6
COc1ccc(-n2cc([N+](=O)[O-])c(=O)c3ccc(Cl)cc32)cc1,·,·,·,·,·,-3
CCCCCCCC[n+]1cccc(C(=O)N(CC)CC)c1,0,-2,0,-15,0,-9
CNC(=S)NN=C(C)c1ccc(OC)cc1O,·,·,·,·,·,43*
O=C(O)c1cc(-c2ccco2)nc2ccc(Br)cc12,-5,87*,5,93*!,1,24
Cc1ccc(N(CC(=O)NCc2ccccc2)C(=O)CCC(=O)Nc2ccccn2)cc1C,0,-13,·,10,·,5
SMILES,M18AAP inhibitor,eIF4H FP inh,eIF4E 4G PPI,PABP FP inh,PERK inhibitor,PABP1 MLLE inh
Cc1cc(C(=O)N(C)CC(=O)Nc2ccccc2C(F)(F)F)c(C)o1,-12,-3,-8,7,0,9
CC1(C)CC(=O)C=C(c2cccnc2)C1,·,·,·,·,·,5
C/C(=N\Nc1nc(N)cc(Cl)n1)c1cccc(N)c1,4,2,0,2,0,-7
CS(=O)(=O)c1ccccc1C(=O)Nc1ccc(S(=O)(=O)N2CCCC2)cc1,·,·,·,·,·,15
Cn1c(O)c(C=Nc2ccc(N3CCOCC3)cc2)c(=O)n(C)c1=S,18,?,2,3,1,-64
N#Cc1c(SCC(=O)Nc2nc3ccc(Br)cc3s2)sc2c(O)cc(=O)[nH]c12,10,73*,·,48*,·,-35
COc1ccc(Nc2nnc(SCc3cc(=O)n4ccsc4n3)s2)cc1,10,75*,-7,31*,0,7
O=C(Nc1nc2ccsc2c(=O)s1)c1ccco1,-3,64*,-7,23,0,-6
CC1CCC/C(=C\Nc2ccc(O)cc2)C1=O (stereo unspecified),22,20,13,34,2,-23
CCC1CCCCN1C(=O)Cn1c(=O)oc2ccccc21 (stereo unspecified),29*,7,4,-8,1,5
COc1cccc(NC(C)C(=O)N2CC(C)OC(C)C2)c1 (stereo unspecified),-7,15,-1,21,1,14
O=C1C=CC(=O)N1c1ccccc1N1C(=O)C=CC1=O,·,·,·,·,·,44*
O=C(O)Cn1ccnc1,11,-5,1,2,2.9*,1
CCCOc1cccc(-c2nn(-c3ccccc3)cc2/C=C(\C#N)C(=O)NCCCn2ccnc2)c1,-7,?,3,50*,-1,-49
CCC1(C)Cc2c(C#N)c(N)sc(=S)c2CO1 (stereo unspecified),7,42,-3,48,1,25
COc1ccc(-n2c(-c3ccco3)n[nH]c2=S)cc1,10,0,-5,5,1,10
O=c1[nH][nH]c(-c2ccccc2O)c1C(C[N+](=O)[O-])c1cccc(Cl)c1 (stereo unspecified),30*,0,2,8,0,4
CCOC(=O)c1c(/N=C/c2cc(OC)cc([N+](=O)[O-])c2O)sc(C)c1C,28*,15,5,8,1,33
O=C(CSc1nnc(-c2ccncc2)n1-c1ccc(F)cc1)NNC(=O)c1cccc(O)c1,0,-6,6,-5,1,-21
CCCCOc1[nH]c2nc(-c3ccco3)n(Cc3ccco3)c(=N)c2c1C#N,11,127*,13,118*,1,95
C/C(=N\NC(=O)C(=O)Nc1cc(C)ccc1C)c1ccncc1,-1,3,-4,1,0,-7
N#Cc1c(NC(=O)CSc2nc(N)cc(=O)[nH]2)sc2c1CCCCCC2,-1,2,-12,8,0,-8
CCOC(=O)c1c(C)[nH]c(C)c1C(=O)CSc1nnc(-c2cc(OC)c(OC)c(OC)c2)o1,-1,0,3,0,3.2*,-22
CC1(C)CCCN(C(=O)c2coc(=O)c(Br)c2)C1,-5,89*,25,57*,0,6
